Screening results: PubChem BioAssay, National Center for Advancing Translational Sciences (NCATS)
DT40 TDP1 CPT – DT40-hTDP1 cell growth loss with CPT. Potency, µM (doses to about 46.2 µM), without a hit: at the top dose activity change, negative = growth inhibition, most hits filed as inhibitors. AID 686979. hit rate 12% among 420,000. chicken DT40 Tdp1-/-;hTDP1 cells + 20 nM CPT, ATP luminescence, 48 h; note: potency is the fitted concentration of half-maximal effect; nearly all actives have a fitted effect of over 55% in size
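Chicken DT40 Tdp1-/- cells complemented with human TDP1, 400 cells/well, exposed to compounds plus 20 nM camptothecin for at least 48 h at 37 C; viability read as ATP content by CellTiter-Glo luminescence.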
CtBP-E1A inh – blocks the CtBP interaction with E1A; AlphaScreen GST-E1A/His-CtBP binding, 1536-well; stronger effect = lower value; activity change, % (concentration not given with the values); hit rate 0.49% among 340,000; AID 651724; in the data active = activity change below about -65%; inconclusive = mostly about -30% to -63%
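Steps: dispense buffer (Tris pH 8.0, NaCl 300 mM, TCEP 1 mM, BSA, Tween 20); add 5X protein mix (GST-E1A, His-CtBP, 125 nM each); pin 23 nL compound; 2 h at 37 °C, dark; add 5X beads (50 ug/mL); 1 h; read.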
Six1-Eya2 inh – blocks human Six1 binding to Eya2; AlphaScreen GST-Six1/His-Eya2 binding, biochemical; stronger effect = lower value; activity change, % (concentration not given with the values); hit rate 0.56% among 360,000; AID 651725; in the data active = activity change below about -65%; inconclusive = mostly about -30% to -63%
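Homogeneous AlphaScreen proximity assay pairing GST-Six1 with His-tagged Eya2 (added as 5X mix: 250 nM and 500 nM) in 50 mM Tris pH 8.0, 300 mM NaCl, 1 mM TCEP. Glutathione donor and nickel acceptor beads; 1 h, 37 °C, dark.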
IL1B secr inh – inhibitors of inflammasome signaling (IL-1 beta secretion); THP-1 LPS/ATP IL-1B secretion, AlphaLISA, 16 h; stronger effect = lower value; activity change, % at 57.5 µM; hit rate 4.7% among 360,000; in the data active = activity change below about -50%; inconclusive = mostly about -30% to -49%
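Secreted IL-1B measured by AlphaLISA bead assay after 16 h compound exposure of THP-1 cells; compounds (final up to 57.5 uM) added 1 h before LPS (250 ng/mL) and ATP (1.25 mM) stimulation; lower signal means less secretion.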
DT40 TDP1 no CPT – qHTS for Inhibitors of human tyrosyl-DNA phosphodiesterase 1 (TDP1): qHTS in cells in absence of CPT; DT40 Tdp1-/- hTDP1 cells, no CPT, ATP luminescence, 48 h; Potency, µM (highest dose often 46.2 µM), for the others: at the top dose activity change, negative = growth inhibition, most hits filed as inhibitors; hit rate 15% among 420,000; note: potency is the fitted concentration of half-maximal effect; nearly all actives have a fitted effect of over 55% in size
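Luminescent ATP content (CellTiter-Glo) served as the growth readout. Knockout chicken DT40 cells expressing human TDP1 were exposed to compounds without camptothecin for a minimum 48 hr at 37 °C.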
TDP1 inh – inhibitors of human tyrosyl-DNA phosphodiesterase TDP1; Q9NUW8; recombinant TDP1, AlphaScreen DNA substrate cleavage; Potency, µM (top dose mostly 130 µM), inactives show top-dose activity change, negative = inhibition, actives largely listed as inhibitors; hit rate 0.28% among 350,000; note: potency is the fitted concentration of half-maximal effect; nearly all actives have a fitted effect of over 40% in size
Target sequence (Q9NUW8 whole entry, looked up): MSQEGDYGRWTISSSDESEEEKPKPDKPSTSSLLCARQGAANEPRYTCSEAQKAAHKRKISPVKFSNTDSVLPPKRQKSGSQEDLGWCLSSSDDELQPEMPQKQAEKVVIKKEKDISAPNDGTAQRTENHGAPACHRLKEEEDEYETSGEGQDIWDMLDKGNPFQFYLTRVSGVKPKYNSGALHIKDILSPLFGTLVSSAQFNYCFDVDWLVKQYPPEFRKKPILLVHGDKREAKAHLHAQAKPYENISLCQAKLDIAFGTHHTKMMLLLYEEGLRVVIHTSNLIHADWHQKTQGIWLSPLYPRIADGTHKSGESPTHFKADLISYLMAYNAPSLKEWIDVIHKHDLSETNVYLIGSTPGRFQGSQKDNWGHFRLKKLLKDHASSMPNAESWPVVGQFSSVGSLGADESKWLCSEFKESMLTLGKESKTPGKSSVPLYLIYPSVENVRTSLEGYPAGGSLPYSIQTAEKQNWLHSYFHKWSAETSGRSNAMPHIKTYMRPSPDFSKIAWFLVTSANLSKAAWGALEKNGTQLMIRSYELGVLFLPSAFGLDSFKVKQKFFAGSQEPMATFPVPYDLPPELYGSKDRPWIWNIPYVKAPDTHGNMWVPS
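Here, a 5' biotin and 3' phosphotyrosine-FITC DNA oligonucleotide reports Tdp1 activity: intact substrate bridges AlphaScreen beads, while cleavage leaves a 3' phosphate and drops signal. All incubations at room temperature.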
The depositor's hits bear a star; [ ] = another dose, or the depositor's remark. Sampled rows, rich in hits. Any-hit rate of the full collection: about 18%. Unless noted, calls come from the whole dose curve; as a rule, active = well fitted curve in the direction sought with a large enough effect; inconclusive = small, poorly fitted or top-dose-only effect, or another doubt; inactive = no such curve, though single readings can be large; an effect the other way counts as inactive or inconclusive. % is set by controls: 0 for no effect and ±100 for the full control effect.

Screening Cc1ccccc1CCN(C(=O)Cn1nnc2ccccc21)C(C(=O)NC(C)(C)C)c1ccsc1 (stereo not given) returned DT40 TDP1 CPT 18µM*, CtBP-E1A inh -7, Six1-Eya2 inh -1, IL1B secr inh 3, DT40 TDP1 no CPT 26µM* and TDP1 inh 3%.
Screening CCC(CO)Oc1cc(NCc2cccnc2)c2ncn(C(C)C)c2c1 (stereo not given) returned DT40 TDP1 CPT inconclusive, CtBP-E1A inh -15, Six1-Eya2 inh 7, IL1B secr inh 69, DT40 TDP1 no CPT 5% and TDP1 inh 6%.
Screening CCOC(=O)c1c(NC(=O)CN2C(=O)NC(C)(c3ccc(OC(F)F)cc3)C2=O)sc(C)c1C (stereo not given) returned DT40 TDP1 CPT 21µM*, CtBP-E1A inh 0, Six1-Eya2 inh -4, IL1B secr inh inconclusive, DT40 TDP1 no CPT 16µM* and TDP1 inh 5%.
Cn1c(=O)n(CC(N)=O)c2ccccc21 was read as DT40 TDP1 CPT 10%, CtBP-E1A inh 6, Six1-Eya2 inh 4, IL1B secr inh 31, DT40 TDP1 no CPT 8% and TDP1 inh 5%.
For COc1ccccc1CNCC(O)Cn1c2ccccc2c2ccccc21 (stereo not given) the results were DT40 TDP1 CPT inconclusive, CtBP-E1A inh -17, Six1-Eya2 inh -2, IL1B secr inh -61*, DT40 TDP1 no CPT inconclusive and TDP1 inh -4%.
Screening COn1c(SC2CCCCC2)nc2ccccc2c1=O returned DT40 TDP1 CPT 2%, CtBP-E1A inh 5, Six1-Eya2 inh 5, IL1B secr inh 21, DT40 TDP1 no CPT -8% and TDP1 inh -4%.
For Cc1cc(CC(C)C)n(-c2nc3ccccc3c(=O)n2OCc2ccccc2)n1 the results were DT40 TDP1 CPT inconclusive, CtBP-E1A inh 9, Six1-Eya2 inh -2, IL1B secr inh -12, DT40 TDP1 no CPT inconclusive and TDP1 inh 0%.
For O=C(Nc1sc2c(c1CN1CCOCC1)CCC2)c1ccc(F)cc1 the results were DT40 TDP1 CPT inconclusive, CtBP-E1A inh 5, Six1-Eya2 inh 0, IL1B secr inh 0, DT40 TDP1 no CPT inconclusive and TDP1 inh -1%.
Cc1cc(C(=O)NNC(=O)Cc2ccc(Cl)c(Cl)c2)c(C)o1 was read as DT40 TDP1 CPT -17%, CtBP-E1A inh 0, Six1-Eya2 inh -5, IL1B secr inh -5, DT40 TDP1 no CPT -6% and TDP1 inh 0%.
For COC(=O)c1sccc1S(=O)(=O)NC(C)c1cnn(-c2ccc(OC)cc2)c1C (stereo not given) the results were DT40 TDP1 CPT -29%, CtBP-E1A inh 22, Six1-Eya2 inh -2, IL1B secr inh 0, DT40 TDP1 no CPT inconclusive and TDP1 inh 3%.
Screening CN(C)c1cc2c3ccccc3ccc2c2ccccc12 returned DT40 TDP1 CPT inconclusive and DT40 TDP1 no CPT 16µM*.
`COc1ccc(C(=O)N2CCN(c3ccc(C)cc3C)CC2)cc1OC` gave DT40 TDP1 CPT 21µM*, CtBP-E1A inh -11, Six1-Eya2 inh -20, IL1B secr inh -17, DT40 TDP1 no CPT 26µM* and TDP1 inh -3%.
`Cc1cc2nc(-c3cccc(NC(=O)COc4ccc(C(C)C)cc4)c3)oc2cc1C` gave DT40 TDP1 CPT 21µM*, DT40 TDP1 no CPT 16µM* and TDP1 inh 3%.
For C=CCN1N=C(/C=C/c2ccccc2)CCC1=O the results were DT40 TDP1 CPT -1%, CtBP-E1A inh 1, Six1-Eya2 inh 2, IL1B secr inh -4, DT40 TDP1 no CPT -3% and TDP1 inh 8%.
